# Legend:
# Assay in all cases: DAPPL (digital affinity profiling via proximity ligation, sequencing); 10 mM Tris-HCl pH 7.5, 50 mM NaCl, 1 mM DTT, 4% glycerol, room temperature, 30 min; GST-TFs on glutathione beads, 16-mer random dsDNA library, 0.1% formaldehyde crosslink after washing; high values mean tight binding
# FLI1 = target: T1, FLI1 (Homo sapiens, UniProt Q01543 1-452); conditions: protein: recombinant; tags: N-terminal GST; dsDNA, one strand shown
# T1 sequence: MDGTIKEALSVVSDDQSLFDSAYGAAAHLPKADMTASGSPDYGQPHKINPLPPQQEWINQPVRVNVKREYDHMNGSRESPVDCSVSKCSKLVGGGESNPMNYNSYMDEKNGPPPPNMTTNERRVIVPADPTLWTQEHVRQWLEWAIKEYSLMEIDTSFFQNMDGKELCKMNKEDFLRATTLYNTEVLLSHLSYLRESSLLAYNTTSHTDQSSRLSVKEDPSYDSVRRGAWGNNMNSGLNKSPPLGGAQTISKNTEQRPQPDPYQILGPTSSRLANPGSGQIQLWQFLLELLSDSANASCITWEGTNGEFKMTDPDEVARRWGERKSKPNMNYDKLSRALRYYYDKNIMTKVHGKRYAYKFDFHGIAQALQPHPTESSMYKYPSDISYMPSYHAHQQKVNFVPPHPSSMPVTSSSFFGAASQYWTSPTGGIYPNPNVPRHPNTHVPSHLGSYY
# Outline: (§1)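 Yeast served to express human transcription factors as GST fusions, which were then captured on glutathione beads and labelled with DNA barcodes. Pooled with a tag-only sample, they were incubated with 200 nmole of a 16-mer random double-stranded DNA library for 30 min at room temperature in Tris/NaCl/DTT/glycerol buffer, washed, crosslinked with 0.1% formaldehyde, ligated by proximity, amplified by PCR and sequenced. Dividing each hexamer's read frequency for a factor by its frequency for the tag-only sample gives the binding signal.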
# ELK1 = target: T2, ELK1 (Homo sapiens, UniProt P19419 1-428); conditions: protein: recombinant; tags: N-terminal GST; dsDNA, one strand shown
# T2 sequence: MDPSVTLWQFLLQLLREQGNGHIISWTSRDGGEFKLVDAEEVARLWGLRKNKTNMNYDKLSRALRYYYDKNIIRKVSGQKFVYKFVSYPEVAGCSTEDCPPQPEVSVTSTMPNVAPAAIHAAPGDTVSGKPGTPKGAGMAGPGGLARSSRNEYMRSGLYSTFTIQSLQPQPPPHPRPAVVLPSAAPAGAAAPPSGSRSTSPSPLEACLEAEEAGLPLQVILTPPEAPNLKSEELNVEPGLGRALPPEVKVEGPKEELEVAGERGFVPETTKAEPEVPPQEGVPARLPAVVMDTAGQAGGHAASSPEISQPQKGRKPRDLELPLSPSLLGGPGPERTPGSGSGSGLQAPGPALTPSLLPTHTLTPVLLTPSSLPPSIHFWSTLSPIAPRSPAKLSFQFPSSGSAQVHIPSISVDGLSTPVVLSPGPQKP
# Outline: as §1
# GABPA = target: T3, GABPA (Homo sapiens, UniProt Q06546 1-454); conditions: protein: recombinant; tags: N-terminal GST; dsDNA, one strand shown
# T3 sequence: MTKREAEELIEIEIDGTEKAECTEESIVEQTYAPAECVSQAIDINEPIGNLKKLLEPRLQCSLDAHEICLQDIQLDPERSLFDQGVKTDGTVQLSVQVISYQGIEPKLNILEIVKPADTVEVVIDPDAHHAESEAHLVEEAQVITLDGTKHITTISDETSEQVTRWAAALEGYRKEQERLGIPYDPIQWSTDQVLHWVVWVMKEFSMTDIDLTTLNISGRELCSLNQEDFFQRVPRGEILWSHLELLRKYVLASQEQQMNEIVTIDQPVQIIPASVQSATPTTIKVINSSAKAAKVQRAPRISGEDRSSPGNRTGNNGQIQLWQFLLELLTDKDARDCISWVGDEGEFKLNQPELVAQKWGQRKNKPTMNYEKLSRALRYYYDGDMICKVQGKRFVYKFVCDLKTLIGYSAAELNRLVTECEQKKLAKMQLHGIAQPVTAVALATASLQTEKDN
# Outline: as §1
# ERG = target: T4, ERG (Homo sapiens, UniProt P11308 1-479); conditions: protein: recombinant; tags: N-terminal GST; dsDNA, one strand shown
# T4 sequence: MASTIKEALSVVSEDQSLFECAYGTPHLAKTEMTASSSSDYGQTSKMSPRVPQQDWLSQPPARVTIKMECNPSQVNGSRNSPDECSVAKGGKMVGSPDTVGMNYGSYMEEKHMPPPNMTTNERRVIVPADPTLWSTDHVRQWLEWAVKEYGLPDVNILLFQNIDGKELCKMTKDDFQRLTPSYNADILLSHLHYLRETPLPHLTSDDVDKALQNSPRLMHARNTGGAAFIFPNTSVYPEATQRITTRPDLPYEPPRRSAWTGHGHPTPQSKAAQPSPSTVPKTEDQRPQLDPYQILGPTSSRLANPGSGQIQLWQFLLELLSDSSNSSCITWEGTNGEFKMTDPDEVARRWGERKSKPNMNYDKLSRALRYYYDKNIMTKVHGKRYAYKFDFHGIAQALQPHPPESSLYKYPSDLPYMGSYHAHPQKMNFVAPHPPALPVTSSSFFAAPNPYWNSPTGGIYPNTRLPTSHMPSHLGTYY
# Outline: as §1
# ELF1 = ELF1 (Homo sapiens, UniProt P32519 1-619); conditions: protein: recombinant; tags: N-terminal GST; dsDNA, one strand shown
# Outline: as §1
# EHF = target: T5, EHF (Homo sapiens, UniProt Q9NZC4 1-300); conditions: protein: recombinant; tags: N-terminal GST; dsDNA, one strand shown
# T5 sequence: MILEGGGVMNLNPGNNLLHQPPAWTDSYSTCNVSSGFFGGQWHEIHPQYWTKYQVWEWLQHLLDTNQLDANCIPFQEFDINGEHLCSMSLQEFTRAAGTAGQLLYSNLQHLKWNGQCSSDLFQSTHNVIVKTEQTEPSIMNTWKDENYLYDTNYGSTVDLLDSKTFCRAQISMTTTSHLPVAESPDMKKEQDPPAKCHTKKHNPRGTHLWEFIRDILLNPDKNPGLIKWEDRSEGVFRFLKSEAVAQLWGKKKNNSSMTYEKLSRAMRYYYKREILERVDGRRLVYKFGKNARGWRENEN
# Outline: as §1
# SPI1 = SPI1 (Homo sapiens, UniProt P17947 1-270); conditions: protein: recombinant; tags: N-terminal GST; dsDNA, one strand shown
# Outline: as §1
# SPIB = SPIB (Homo sapiens, UniProt Q01892 1-262); conditions: protein: recombinant; tags: N-terminal GST; dsDNA, one strand shown
# Outline: as §1
# ELK3 = target: T6, ELK3 (Homo sapiens, UniProt P41970 1-407); conditions: protein: recombinant; tags: N-terminal GST; dsDNA, one strand shown
# T6 sequence: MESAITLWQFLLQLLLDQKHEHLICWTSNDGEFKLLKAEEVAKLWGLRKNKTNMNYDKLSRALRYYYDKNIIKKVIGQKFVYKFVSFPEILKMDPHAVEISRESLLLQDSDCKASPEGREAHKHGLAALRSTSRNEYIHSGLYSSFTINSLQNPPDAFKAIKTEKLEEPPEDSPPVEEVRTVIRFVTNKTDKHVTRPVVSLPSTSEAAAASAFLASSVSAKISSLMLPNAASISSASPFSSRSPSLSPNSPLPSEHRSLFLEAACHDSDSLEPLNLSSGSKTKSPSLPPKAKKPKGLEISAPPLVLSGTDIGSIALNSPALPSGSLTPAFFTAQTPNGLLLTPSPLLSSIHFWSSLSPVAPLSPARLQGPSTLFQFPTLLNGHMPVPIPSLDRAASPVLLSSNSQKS
# Outline: as §1
# FEV = target: T7, FEV (Homo sapiens, UniProt Q99581 1-238); conditions: protein: recombinant; tags: N-terminal GST; dsDNA, one strand shown
# T7 sequence: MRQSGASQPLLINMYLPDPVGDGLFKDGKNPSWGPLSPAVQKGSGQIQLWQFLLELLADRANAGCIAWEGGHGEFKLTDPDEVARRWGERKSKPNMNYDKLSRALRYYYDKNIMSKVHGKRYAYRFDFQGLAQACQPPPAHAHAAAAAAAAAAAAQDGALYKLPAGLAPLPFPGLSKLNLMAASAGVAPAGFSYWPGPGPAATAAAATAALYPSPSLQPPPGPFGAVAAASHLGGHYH
# Outline: as §1
# ETV5 = ETV5 (Homo sapiens, UniProt P41161 1-510); conditions: protein: recombinant; tags: N-terminal GST; dsDNA, one strand shown
# Outline: as §1
# HSF1 = HSF1 (Homo sapiens, UniProt Q00613 1-529); conditions: protein: recombinant; tags: N-terminal GST; chain copies: 3; dsDNA, one strand shown
# Outline: as §1
# SPIC = target: T8, SPIC (Homo sapiens, UniProt Q8N5J4 1-248); conditions: protein: recombinant; tags: N-terminal GST; dsDNA, one strand shown
# T8 sequence: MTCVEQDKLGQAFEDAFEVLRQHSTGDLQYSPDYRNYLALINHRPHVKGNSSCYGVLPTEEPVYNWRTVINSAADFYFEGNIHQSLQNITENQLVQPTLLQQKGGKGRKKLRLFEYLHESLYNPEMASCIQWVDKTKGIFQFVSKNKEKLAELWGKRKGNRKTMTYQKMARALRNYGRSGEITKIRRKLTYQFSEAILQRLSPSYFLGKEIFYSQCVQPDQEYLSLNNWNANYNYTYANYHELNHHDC
# Outline: as §1
# ELF4 = ELF4 (Homo sapiens, UniProt Q99607 1-663); conditions: protein: recombinant; tags: N-terminal GST; dsDNA, one strand shown
# Outline: as §1
# ELK4 = target: T9, ELK4 (Homo sapiens, UniProt P28324-2 1-405); conditions: protein: recombinant; tags: N-terminal GST; dsDNA, one strand shown
# T9 sequence: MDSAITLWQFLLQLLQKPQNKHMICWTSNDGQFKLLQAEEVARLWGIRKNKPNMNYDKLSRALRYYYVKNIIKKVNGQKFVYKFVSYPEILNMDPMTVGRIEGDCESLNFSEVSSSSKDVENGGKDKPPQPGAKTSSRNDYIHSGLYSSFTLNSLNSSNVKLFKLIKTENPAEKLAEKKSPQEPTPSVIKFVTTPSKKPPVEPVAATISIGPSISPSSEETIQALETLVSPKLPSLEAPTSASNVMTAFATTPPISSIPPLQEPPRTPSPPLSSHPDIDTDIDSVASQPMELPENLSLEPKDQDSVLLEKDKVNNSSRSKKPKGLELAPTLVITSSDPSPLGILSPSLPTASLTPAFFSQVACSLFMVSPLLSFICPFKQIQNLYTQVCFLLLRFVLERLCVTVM
# Outline: as §1
# ETV2 = target: T10, ETV2 (Homo sapiens, UniProt O00321 1-342); conditions: protein: recombinant; tags: N-terminal GST; dsDNA, one strand shown
# T10 sequence: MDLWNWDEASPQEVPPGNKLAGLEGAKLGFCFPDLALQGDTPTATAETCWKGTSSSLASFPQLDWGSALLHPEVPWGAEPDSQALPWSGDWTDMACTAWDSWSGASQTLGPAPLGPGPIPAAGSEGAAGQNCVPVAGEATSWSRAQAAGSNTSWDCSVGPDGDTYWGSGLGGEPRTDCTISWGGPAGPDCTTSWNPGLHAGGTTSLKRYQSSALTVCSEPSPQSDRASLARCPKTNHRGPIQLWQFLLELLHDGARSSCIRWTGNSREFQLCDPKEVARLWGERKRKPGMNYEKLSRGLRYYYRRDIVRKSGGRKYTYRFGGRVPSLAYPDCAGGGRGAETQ
# Outline: as §1
# ELF3 = target: T11, ELF3 (Homo sapiens, UniProt P78545 1-371); conditions: protein: recombinant; tags: N-terminal GST; dsDNA, one strand shown
# T11 sequence: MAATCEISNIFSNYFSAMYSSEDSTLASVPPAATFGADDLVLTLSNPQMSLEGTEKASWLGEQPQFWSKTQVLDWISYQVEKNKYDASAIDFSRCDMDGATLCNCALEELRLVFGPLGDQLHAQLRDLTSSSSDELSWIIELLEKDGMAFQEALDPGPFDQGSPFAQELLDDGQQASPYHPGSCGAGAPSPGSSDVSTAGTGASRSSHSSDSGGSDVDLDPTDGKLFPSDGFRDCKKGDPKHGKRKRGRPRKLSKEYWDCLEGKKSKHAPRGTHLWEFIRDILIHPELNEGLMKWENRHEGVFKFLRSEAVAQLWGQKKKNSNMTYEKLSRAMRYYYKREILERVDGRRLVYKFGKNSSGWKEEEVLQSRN
# Outline: as §1
# CRX = CRX (Homo sapiens, UniProt O43186 1-299); conditions: protein: recombinant; tags: N-terminal GST; dsDNA, one strand shown
# Outline: as §1
# ETV1 = ETV1 (Homo sapiens, UniProt P50549 1-477); conditions: protein: recombinant; tags: N-terminal GST; dsDNA, one strand shown
# Outline: as §1
# CRX, sequence (O43186 whole entry): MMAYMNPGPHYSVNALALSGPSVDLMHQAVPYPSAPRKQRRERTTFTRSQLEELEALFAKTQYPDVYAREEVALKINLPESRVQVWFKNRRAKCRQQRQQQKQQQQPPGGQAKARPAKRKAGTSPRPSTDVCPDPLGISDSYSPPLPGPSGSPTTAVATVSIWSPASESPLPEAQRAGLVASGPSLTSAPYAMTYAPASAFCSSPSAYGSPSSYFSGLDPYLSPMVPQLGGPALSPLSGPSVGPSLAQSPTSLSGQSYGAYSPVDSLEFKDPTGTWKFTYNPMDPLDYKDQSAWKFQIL
# SPIB, sequence (Q01892 whole entry): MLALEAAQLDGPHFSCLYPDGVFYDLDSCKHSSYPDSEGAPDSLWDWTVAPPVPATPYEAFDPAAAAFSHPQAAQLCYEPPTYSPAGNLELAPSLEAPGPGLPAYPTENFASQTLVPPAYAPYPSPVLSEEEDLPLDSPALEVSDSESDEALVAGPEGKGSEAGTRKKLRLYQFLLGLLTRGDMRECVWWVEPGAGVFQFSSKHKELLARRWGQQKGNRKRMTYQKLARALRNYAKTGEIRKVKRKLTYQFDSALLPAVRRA
# ETV1, sequence (P50549 whole entry): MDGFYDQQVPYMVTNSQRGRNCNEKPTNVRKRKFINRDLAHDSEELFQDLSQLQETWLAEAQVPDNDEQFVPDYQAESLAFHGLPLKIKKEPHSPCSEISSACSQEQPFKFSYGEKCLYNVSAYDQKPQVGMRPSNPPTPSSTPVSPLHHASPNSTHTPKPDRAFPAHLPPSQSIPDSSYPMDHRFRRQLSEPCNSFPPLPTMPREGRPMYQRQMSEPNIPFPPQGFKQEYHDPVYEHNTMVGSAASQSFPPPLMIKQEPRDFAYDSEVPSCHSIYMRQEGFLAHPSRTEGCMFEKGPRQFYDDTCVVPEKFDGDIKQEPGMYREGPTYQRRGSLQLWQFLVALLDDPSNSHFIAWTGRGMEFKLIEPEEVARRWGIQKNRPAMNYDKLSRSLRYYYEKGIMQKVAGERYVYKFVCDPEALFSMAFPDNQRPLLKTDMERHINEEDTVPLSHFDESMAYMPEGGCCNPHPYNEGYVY
# ELF4, sequence (Q99607 whole entry): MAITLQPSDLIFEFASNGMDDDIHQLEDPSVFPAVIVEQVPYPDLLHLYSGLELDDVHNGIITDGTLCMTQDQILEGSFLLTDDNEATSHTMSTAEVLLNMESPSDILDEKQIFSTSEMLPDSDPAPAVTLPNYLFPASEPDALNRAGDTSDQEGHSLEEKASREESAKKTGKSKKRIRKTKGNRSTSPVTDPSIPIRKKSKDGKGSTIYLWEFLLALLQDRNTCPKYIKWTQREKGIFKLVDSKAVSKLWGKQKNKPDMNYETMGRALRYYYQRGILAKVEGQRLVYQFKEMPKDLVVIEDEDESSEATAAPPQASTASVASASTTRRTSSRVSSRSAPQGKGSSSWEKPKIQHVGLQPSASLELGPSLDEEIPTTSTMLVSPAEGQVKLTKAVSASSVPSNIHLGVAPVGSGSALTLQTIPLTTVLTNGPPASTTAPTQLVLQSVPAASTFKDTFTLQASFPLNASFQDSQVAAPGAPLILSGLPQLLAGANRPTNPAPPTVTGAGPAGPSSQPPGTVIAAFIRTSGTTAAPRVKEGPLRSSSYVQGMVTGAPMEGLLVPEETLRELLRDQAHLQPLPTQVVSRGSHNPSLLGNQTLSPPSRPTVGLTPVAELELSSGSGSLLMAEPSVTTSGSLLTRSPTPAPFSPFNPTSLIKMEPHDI
# ETV5, sequence (P41161 whole entry): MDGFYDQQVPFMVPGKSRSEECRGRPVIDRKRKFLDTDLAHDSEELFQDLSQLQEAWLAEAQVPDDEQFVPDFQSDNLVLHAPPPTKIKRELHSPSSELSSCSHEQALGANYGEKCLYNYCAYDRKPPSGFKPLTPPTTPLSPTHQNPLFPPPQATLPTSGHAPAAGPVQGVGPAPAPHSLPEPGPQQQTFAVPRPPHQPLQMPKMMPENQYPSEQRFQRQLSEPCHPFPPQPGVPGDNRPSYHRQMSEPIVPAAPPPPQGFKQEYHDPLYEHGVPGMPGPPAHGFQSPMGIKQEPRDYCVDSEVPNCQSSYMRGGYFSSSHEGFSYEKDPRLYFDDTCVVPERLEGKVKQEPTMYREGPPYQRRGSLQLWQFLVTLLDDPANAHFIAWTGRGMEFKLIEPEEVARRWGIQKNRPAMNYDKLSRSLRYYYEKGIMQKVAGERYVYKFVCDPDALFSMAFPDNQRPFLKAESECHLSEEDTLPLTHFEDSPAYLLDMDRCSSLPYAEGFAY
# HSF1, sequence (Q00613 whole entry): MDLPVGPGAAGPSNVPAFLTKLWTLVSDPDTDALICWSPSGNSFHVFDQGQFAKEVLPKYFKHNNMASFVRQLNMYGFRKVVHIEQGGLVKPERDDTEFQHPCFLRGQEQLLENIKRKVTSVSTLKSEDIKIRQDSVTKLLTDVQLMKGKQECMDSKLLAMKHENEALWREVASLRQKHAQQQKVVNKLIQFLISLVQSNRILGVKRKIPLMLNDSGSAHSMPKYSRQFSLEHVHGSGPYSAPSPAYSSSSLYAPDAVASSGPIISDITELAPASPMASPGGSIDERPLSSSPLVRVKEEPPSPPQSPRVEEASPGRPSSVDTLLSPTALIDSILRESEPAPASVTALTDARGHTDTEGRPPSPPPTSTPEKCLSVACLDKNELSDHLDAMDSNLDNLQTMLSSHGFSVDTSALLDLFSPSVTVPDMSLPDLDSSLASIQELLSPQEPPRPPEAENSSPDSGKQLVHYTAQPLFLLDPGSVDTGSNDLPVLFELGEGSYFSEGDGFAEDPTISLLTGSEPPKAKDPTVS
# ELF1, sequence (P32519 whole entry): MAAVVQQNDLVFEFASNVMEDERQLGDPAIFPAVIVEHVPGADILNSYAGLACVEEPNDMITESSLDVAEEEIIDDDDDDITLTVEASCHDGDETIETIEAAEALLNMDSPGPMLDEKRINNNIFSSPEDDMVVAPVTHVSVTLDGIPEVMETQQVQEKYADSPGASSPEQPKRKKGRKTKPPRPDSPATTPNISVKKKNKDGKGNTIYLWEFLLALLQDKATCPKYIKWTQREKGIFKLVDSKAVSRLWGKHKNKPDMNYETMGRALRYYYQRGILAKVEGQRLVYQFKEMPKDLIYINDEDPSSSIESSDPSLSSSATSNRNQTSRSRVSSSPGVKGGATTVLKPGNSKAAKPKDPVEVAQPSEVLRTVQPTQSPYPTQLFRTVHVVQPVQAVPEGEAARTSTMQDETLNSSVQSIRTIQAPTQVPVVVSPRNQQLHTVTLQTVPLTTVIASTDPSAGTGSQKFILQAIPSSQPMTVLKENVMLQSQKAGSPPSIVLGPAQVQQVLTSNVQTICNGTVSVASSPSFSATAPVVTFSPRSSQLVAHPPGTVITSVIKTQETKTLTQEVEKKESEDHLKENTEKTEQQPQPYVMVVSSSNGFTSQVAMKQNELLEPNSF
sequence,measurement,setting,value
ATGACA,binding signal,FLI1,"1.34 fold enrichment (6-mer frequency, TF over GST control)"
same,binding signal,ELK1,"1.32 fold enrichment (6-mer frequency, TF over GST control)"
same,binding signal,GABPA,"1.45 fold enrichment (6-mer frequency, TF over GST control)"
same,binding signal,ERG,"1.32 fold enrichment (6-mer frequency, TF over GST control)"
same,binding signal,ELF1,"1.39 fold enrichment (6-mer frequency, TF over GST control)"
same,binding signal,EHF,"1.32 fold enrichment (6-mer frequency, TF over GST control)"
same,binding signal,SPI1,"1.29 fold enrichment (6-mer frequency, TF over GST control)"
same,binding signal,SPIB,"1.32 fold enrichment (6-mer frequency, TF over GST control)"
same,binding signal,ELK3,"1.3 fold enrichment (6-mer frequency, TF over GST control)"
same,binding signal,FEV,"1.22 fold enrichment (6-mer frequency, TF over GST control)"
same,binding signal,ETV5,"1.29 fold enrichment (6-mer frequency, TF over GST control)"
same,binding signal,HSF1,"1.09 fold enrichment (6-mer frequency, TF over GST control)"
same,binding signal,SPIC,"1.14 fold enrichment (6-mer frequency, TF over GST control)"
same,binding signal,ELF4,"1.32 fold enrichment (6-mer frequency, TF over GST control)"
same,binding signal,ELK4,"1.19 fold enrichment (6-mer frequency, TF over GST control)"
same,binding signal,ETV2,"1.19 fold enrichment (6-mer frequency, TF over GST control)"
same,binding signal,ELF3,"1.33 fold enrichment (6-mer frequency, TF over GST control)"
same,binding signal,CRX,"1.09 fold enrichment (6-mer frequency, TF over GST control)"
same,binding signal,ETV1,"1.28 fold enrichment (6-mer frequency, TF over GST control)"

# Source: publication PMC7862700, “An all-to-all approach to the identification of sequence-specific readers for epigenetic DNA modifications on cytosine”
